Screening data as filed in PubChem.
Only some compounds are listed: those with a hit (about 0.89% of all), similar ones and a draw of the others.
RPL19A TOR yeast: RPL19A-GFP expression modulators in yeast, primary screen, cell-based, S. cerevisiae, multiplex flow cytometry, MLPCN; percent response vs DMSO, % at 10 µM; 0.3% of 330,000 active; S. cerevisiae RPL19A-GFP strain, 3 h; stronger effect = lower value;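 active = percent response vs DMSO below 50%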;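 note: median channel GFP fluorescence of the barcoded RPL19A-GFP strain; ratio of sample median GFP to plate DMSO average so 100% = DMSO; lower means less RPL19A-GFP as with rapamycin TOR inhibition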
MEP2 TOR yeast: modulators of MEP2-GFP levels in yeast, primary screen, S. cerevisiae, multiplex flow cytometry, MLPCN library. GFP response vs DMSO, % at 10 µM. 0.51% of 330,000 active. S. cerevisiae MEP2-GFP strain, 3 h; 100% = DMSO control level;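 active = GFP response versus DMSO above a set limit, roughly screen mean plus 3 SD, cut at about 180% in these data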;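 note: median GFP fluorescence of the barcode-gated MEP2-GFP cells per well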
CIT2-GFP yeast: modulators of CIT2-GFP expression in yeast, primary screen, S. cerevisiae, GFP fusion, multiplex flow cytometry, MLPCN library | S. cerevisiae CIT2-GFP strain, 3 h; 100 means same as DMSO wells | GFP response vs DMSO, % at 10 µM | AID 2029, 2009 | 0.065% of 320,000 active;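 active = GFP response relative to DMSO above a set limit, near the screen mean plus 3 SD, cut at about 150% in these data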;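 note: ratio of well median GFP fluorescence to mean of DMSO wells on the plate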
LAP4-GFP MLPCN: modulators of LAP4-GFP expression in yeast, primary screen, S. cerevisiae, multiplex flow cytometry, MLPCN library. 3 h; median GFP as percent of DMSO wells. GFP response vs DMSO, % at 10 µM. 0.34% of 320,000 active. AID 2023, 2009;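 active = GFP response vs DMSO above a set limit, about the screen mean plus 3 SD, cut at about 150% in these data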
AGP1 TOR yeast: modulators of AGP1-GFP expression in yeast TOR pathway, primary screen, cell-based, multiplex flow cytometry, S. cerevisiae, MLPCN library; 3 h; GFP as percent of DMSO wells; GFP response vs DMSO, % at 10 µM; 0.02% of 320,000 active; AID 2066, 2009;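 active = GFP response relative to DMSO above a set limit, near screen average plus 3 SD, cut at about 150% in these data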;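 note: median GFP channel fluorescence of the gated AGP1 strain per well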
LAP4 cherry2: LAP4-GFP expression modulators in yeast, confirmation, cell-based, second cherry pick, flow cytometry; shares compounds with LAP4-GFP MLPCN; S. cerevisiae LAP4-GFP strain, 3 h; GFP response vs DMSO, % at 10 µM; 20% of 590 active;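 active = GFP signal as percent of the solvent control above about 150%, meaning raised reporter expression, limit read from the data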;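 note: ratio of well median GFP fluorescence to plate DMSO mean so 100% = DMSO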
MEP2 cherry2: modulators of MEP2-GFP levels in yeast, confirmation, S. cerevisiae, flow cytometry GFP, second cherry picks; shares compounds with LAP4-GFP MLPCN; S. cerevisiae MEP2-GFP strain, 3 h; GFP response vs DMSO, % at 10 µM; 10% of 590 active; AID 2622, 2010;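 active = GFP signal above 150% of the solvent control wells, that is a rise of more than half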;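 note: median channel GFP fluorescence of all gated yeast cells per well; ratio of median GFP to plate DMSO average so 100% = DMSO level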
RPL19A-GFP pick2: RPL19A-GFP modulators in TOR pathway yeast, confirmation, cell-based, S. cerevisiae, flow cytometry, second cherry pick; shares compounds with LAP4-GFP MLPCN; S. cerevisiae RPL19A-GFP strain, 3 h; stronger effect = lower value; 100% means same as DMSO wells; GFP response vs DMSO, % at 10 µM; 3% of 590 active;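 active = under 65% GFP response relative to DMSO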;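 note: median GFP channel fluorescence per well over the all cells gate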
CIT2-GFP pick2: modulators of CIT2-GFP expression in yeast, confirmation, flow cytometry, second cherry pick, single plex. AID 2624, 2010. S. cerevisiae CIT2-GFP strain, 3 h; DMSO control wells read 100%. GFP response vs DMSO, % at 10 µM. shares compounds with LAP4-GFP MLPCN. 8% of 590 active;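 active = GFP response vs DMSO above about 150%, limit read from the data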;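 note: median green fluorescence per well over all gated yeast cells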
AGP1-GFP pick2: AGP1-GFP expression modulators, hit retest, confirmation, cell-based, flow cytometry, S. cerevisiae, cherry pick set 2. 590 tested, under 10 active. percent response vs DMSO, % at 10 µM. shares compounds with LAP4-GFP MLPCN. AID 2643, 2010. S. cerevisiae AGP1-GFP strain, 3 h;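 active = over 150 percent of DMSO response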;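 note: median GFP channel fluorescence over all cells without mother daughter split; sample median GFP divided by mean DMSO control so 100% equals DMSO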
Yeast autofluor: compound autofluorescence in yeast s288c, dose response, artefact control for yeast TOR pathway GFP screen, s288c strain; shares compounds with LAP4-GFP MLPCN; S. cerevisiae s288c, 520 nm autofluorescence, flow cytometry, 3 h; stronger effect = higher value; zero means same as solvent-only cells; 610 tested, under 10 active; fluorescence change (kMESF span) at 33 µM;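 active = fluorescence span over the dose series, or activity score, above about 33, limit read from the data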
An asterisk follows results filed as active; · = no result shown; + = active, no number.

SMILES | RPL19A TOR yeast | MEP2 TOR yeast | CIT2-GFP yeast | LAP4-GFP MLPCN | AGP1 TOR yeast | LAP4 cherry2 | MEP2 cherry2 | RPL19A-GFP pick2 | CIT2-GFP pick2 | AGP1-GFP pick2 | others
Cc1ccc(N2CC(C(=O)Nc3ccc(S(=O)(=O)N4CCOCC4)cc3)CC2=O)cc1 (stereo not given) | 101 | 105 | 95 | 104 | 107 | · | · | · | · | ·
N=c1c(S(=O)(=O)c2ccc(Cl)cc2)cc2c(=O)n3ccccc3nc2n1CCN1CCOCC1 | 91 | 86 | · | 92 | 85 | · | · | · | · | ·
COc1cccc(NC(=O)CC(=O)c2ccccc2)c1 | 97 | 100 | 96 | 98 | 91 | 106 | 103 | 100 | 93 | 94
O=C(CC(=O)c1ccccc1)Nc1ccccc1C(F)(F)F | 98 | 105 | 94 | 87 | 95 | 101 | 102 | 101 | 97 | 97
CCc1cc(=O)oc2c(CN3CCN(C)CC3)c(O)ccc12 | 82 | 88 | 92 | · | 87 | · | · | · | · | ·
C#CCOCCOCCOCCNc1nc(N2CCN(C(=O)[C@H]([C@@H](C)CC)n3cc([C@@H](N)Cc4ccc(O)cc4)nn3)CC2)nc(N2CCN(C(=O)[C@H](CCCCN)n3cc([C@@H](N)CC(C)C)nn3)CC2)n1 | 59 | 839* | 129 | 301* | 153* | 107 | 115 | 97 | 115 | 98
CC(C)[C@@]1(c2ccccc2)ON(c2ccccc2C(F)(F)F)C1=O | 99 | 94 | 105 | 110 | 100 | 105 | 96 | 102 | 104 | 97 | Yeast autofluor=-0.2
O=C(/C=C/c1cccc([N+](=O)[O-])c1)c1ccc([N+](=O)[O-])o1 | 71 | 83 | 75 | 243* | 68 | 182* | 138 | 94 | 126 | 87 | Yeast autofluor=1.4
O=[N+]([O-])c1c(Nc2ccccn2)cc(Cl)c2nonc12 | 162 | 951* | 456* | 674* | 134 | · | · | · | · | · | Yeast autofluor=37*
CC(C)[C@]1(c2ccc(Cl)cc2)ON(c2ccccc2C(F)(F)F)C1=O | 96 | 99 | 106 | 107 | 100 | 102 | 94 | 101 | 106 | 100 | Yeast autofluor=-0.1
CCC(=O)Oc1oc(-c2ccccc2)nc1C=Nc1ccc(C)cc1 | 101 | 96 | 90 | 103 | 102 | · | · | · | · | · | Yeast autofluor=-0.5
COc1ccc(-c2[nH]c3ccccc3c2SCCNC(=O)c2ccccc2)cc1 | 66 | 662* | 148 | 217* | 140 | 98 | 100 | 100 | 97 | 100
COc1cccc(/C=N/NC(=O)c2cccc([N+](=O)[O-])c2)c1OS(=O)(=O)c1ccccc1 | 102 | 96 | 95 | 100 | 101 | · | · | · | · | ·
O=C1NC(=Nc2ccccc2Cl)S/C1=C\c1cccc([N+](=O)[O-])c1 | 89 | 82 | 79 | 152* | 71 | 142 | 98 | 92 | 121 | 83
Cc1cccc(NC(=O)COC(=O)C2C3CC4OC(=O)C2C4C3)c1C (stereo not given) | 99 | 93 | 103 | 100 | 100 | · | · | · | · | ·
N#Cc1nccnc1S(=O)(=O)c1cccs1 | 67 | 77 | 67 | 251* | 86 | · | · | · | · | · | Yeast autofluor=0.61
C[C@]12C=C[C@H](O)CC1=CCC1C2CC[C@@]2(C)C1CCC21OCCO1 (stereo not given in full) | 71 | 103 | 84 | 197* | 110 | 107 | 102 | 95 | 94 | 90
Cc1ccccc1NC(=O)CC(=O)c1ccccc1 | 100 | 108 | 101 | 92 | 94 | 105 | 111 | 102 | 100 | 100
O=C(Nc1nnc(SCC(=O)N2CCOCC2)s1)C1CC(=O)N(c2ccccc2)C1 (stereo not given) | 98 | 104 | 92 | 97 | 101 | · | · | · | · | ·
COc1ccccc1-c1cc(C(=O)N/N=C/c2ccoc2)c2ccccc2n1 | 99 | 108 | 96 | 99 | 99 | · | · | · | · | ·
CCOC(=O)COc1ccccc1/C=C\[N+](=O)[O-] | 72 | 91 | 74 | 188* | 76 | 140 | 122 | 96 | 113 | 101
CC(C)(C)c1nnc(N/N=C/c2cc(Br)ccc2O)n(N)c1=O | 88 | 103 | 95 | 185* | 99 | 215* | 140 | 98 | 114 | 105 | Yeast autofluor=1.3
COc1cccc(N=Cc2nc(-c3ccccc3)oc2OC(C)=O)c1 | 99 | 89 | · | · | · | · | · | · | · | · | Yeast autofluor=-0.2
CCOC(=O)c1cn(Cc2c(C)c(C)c(C)c(C)c2C)nn1 | 101 | 100 | 103 | 93 | 103 | · | · | · | · | ·
Cn1c(SCC(=O)NCc2ccccc2)ncc(C(=O)Nc2ccccc2)c1=O | 103 | 106 | 99 | 94 | 98 | · | · | · | · | ·
COc1ccc(Cc2nnc(NC(C)=O)s2)cc1 | 98 | 97 | 98 | 92 | 96 | · | · | · | · | ·
Cc1cccc(NC(=O)c2nc[nH]c2C(=O)NCC(=O)OC(C)(C)C)c1 | 97 | 98 | 112 | 168* | 93 | 117 | 105 | 92 | 90 | 94
COc1ccc(C(=O)/C=C2/C(=O)Nc3ccccc32)cc1 | 103 | 97 | 74 | 167* | 71 | · | · | · | · | · | Yeast autofluor=-0.2
